# Only some compounds are listed: those with a hit (about 1.6% of all), similar ones and a draw of the others.
# KCNQ2 pot – potentiators of rat KCNQ2 potassium channel; CHO-K1 KCNQ2, FluxOR thallium flux fluorescence; active compounds read high; AID 2239, 2010; 0.54% of 310,000 active; B-score at 10 µM;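 active means fluorescence ratio B-score at least 3 SD of library B-scores, with initial fluorescence B-score within 3 of them, cut at about 5.3 in these data; same plate scores as AID 2156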;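 further: B-score of peak minus minimum over baseline fluorescence ratio after K+ and Tl+ stimulus; positive B-score means potentiation of KCNQ2 with more thallium influx and brighter signal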
# KCNQ2 block – rat KCNQ2 potassium channel inhibitors, primary screen, cell-based, CHO-K1, FluxOR thallium flux, B-score; 1.1% of 310,000 active; B-score at 10 µM; 20 min; active compounds read low; Potassium voltage-gated channel subfamily KQT member 2 (Rattus norvegicus), O88943;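 active means fluorescence ratio B-score at most minus 3 library SDs, with starting brightness B-score within 2 library SDs, cut at about -5.5 in these data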
# Kir21 confirm – mouse Kir2.1 channel blockers, retest, confirmation, cell-based, FluxOR thallium flux, duplicate | Kir2.1-expressing cells, FluxOR thallium flux fluorescence; active compounds read low | shares compounds with KCNQ2 pot | AID 2032, 2009 | 41% of 2,300 active | Tl flux remaining, % of negative control (active compounds read low), % at 10 µM;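 active means Primary-screen hit whose thallium flux fell at least 3 control SD below untreated wells in both duplicates, with normal baseline fluorescence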;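 further: 0% = blank wells without stimulus and 100% = stimulated no-compound controls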
# HEK293 ctr – parental HEK293 activity in Kir2.1 inhibitor counter-screen; shares compounds with KCNQ2 pot; 19% of 2,300 active; FluxOR signal as % of negative control (100 = no effect), % at 10 µM; parental HEK293 cells, FluxOR thallium flux fluorescence; 0% = unstimulated blank wells;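 active means dye signal at least 3 control SD above or below untreated wells in both duplicates, raw fluorescence within 3, either direction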;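 further: percent is based on the flux ratio of peak minus minimum fluorescence over baseline F0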
# CHO-K1 ctr – nonspecific thallium flux increase in parental CHO-K1, confirmation, counter-screen for KCNQ2 potentiator project, cell-based, FluxOR thallium flux, duplicate; AID 2282, 2010; 43% of 1,200 active; parental CHO-K1 cells, FluxOR thallium flux fluorescence; zero = vehicle mean+3SD, 100% = vehicle-minus-blank window; shares compounds with KCNQ2 pot; activity increase over 3SD of controls, % at 10 µM;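 active means signal rise of at least 3 SD above the untreated control mean, in both duplicate wells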;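 further: counter screen of KCNQ2 potentiator hits so any rise reflects channel-independent effects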
# KCNQ1 sel pot – human KCNQ1 channel potentiation off-target, confirmation, selectivity assay for KCNQ2 potentiator project, cell-based, CHO, FluxOR thallium flux; CHO KCNQ1 stable, FluxOR thallium flux fluorescence; beyond 3SD, as % of vehicle-control signal; shares compounds with KCNQ2 pot; 28% of 1,200 active; activation over 3SD threshold, % at 10 µM;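 active means fluorescence ratio rise of at least 3 SD of vehicle wells above their mean, in both replicate wells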;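 further: 0% = vehicle mean plus 3 SD and 100% = vehicle minus unstimulated blank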
# KCNQ2 pot conf – rat KCNQ2 channel potentiators, confirmation, cell-based, CHO, FluxOR thallium flux, duplicate; CHO-KCNQ2 cells, FluxOR thallium flux fluorescence; potentiation, less the hit threshold, % at 10 µM; 68% of 1,200 active; shares compounds with KCNQ2 pot;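 active means fluorescence ratio rising 3 SD or more over the vehicle control mean in both replicates, plus primary screen hit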;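 further: peak minus minimum thallium fluorescence divided by baseline after K/Tl stimulus; 0% = vehicle mean plus 3 SD and 100% = vehicle minus unstimulated blank difference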
# Kir21 spec – mouse Kir2.1 channel activation off-target, confirmation, selectivity assay for KCNQ2 potentiator project, cell-based, HEK293, FluxOR thallium flux. HEK293 Kir2.1, FluxOR thallium flux fluorescence. 2% of 1,200 active. shares compounds with KCNQ2 pot. activity over 3SD threshold, % at 10 µM;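 active means fluorescence ratio rise of at least 3 SD above the vehicle-control mean, seen in both replicates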;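 further: 0% = vehicle mean plus 3 SD and 100% = vehicle minus no-stimulus blank window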
# KCNQ2 W236L pot – potentiators of retigabine-insensitive KCNQ2 W236L, mechanism study for KCNQ2 potentiator project, cell-based, rat KCNQ2 W236L, CHO, automated patch clamp. shares compounds with KCNQ2 pot. automated patch clamp current. current increase over 3SD of negative controls (%), active compounds read high, % at 25 µM. 10% of 940 active;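 active means current increase at least 3 SD of the untreated controls above them in both duplicate recordings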
# Starred values were filed as active, the others as inactive; i = inactive; . = no result given.
SMILES,KCNQ2 pot,KCNQ2 block,Kir21 confirm,HEK293 ctr,others
CCCCSc1nnc([C@@H]2CCCN2C(=O)OC(C)(C)C)o1,.,i,.,.,
O=C(NCc1n[nH]c(=S)n1-c1ccc(Cl)c(Cl)c1)c1ccc(S(=O)(=O)N2CCOCC2)cc1,0.97,i,.,.,
COC(=O)N/N=C/c1cc(Cl)cc(Cl)c1OCc1ccc(F)cc1,.,i,.,.,
CC1CCN(C(=O)COc2ccc(S(=O)(=O)N3CCOCC3)cc2)CC1,0.37,i,.,.,
COCCN1CC(C(=O)NCc2ncccc2C)CCC1=O (stereo not given),.,i,.,.,
Cc1nn(-c2cccc(C(F)(F)F)c2)c(=O)c2noc(C)c12,0.76,i,.,.,
COc1ccc2[nH]c(C(=O)O)c(NS(=O)(=O)c3ccc(C)cc3C)c2c1,.,i,.,.,
COC(=O)NC1CSCC1OC(=O)CN1C(=O)c2ccccc2C1=O (stereo not given),.,i,.,.,
COC(=O)C1=C(C)NC=C([N+](=O)[O-])C1c1ccc(OC)cc1 (stereo not given),.,i,.,.,
CCOc1ccc(Nc2cc(C)nc3ccc(C)cc23)cc1,.,i,.,.,
CCOC(=O)N1CCN(C(=O)c2ccc3c(=O)n(CCC4=CCCCC4)c(=S)[nH]c3c2)CC1,0.45,i,.,.,
C=CCc1cccc(/C=N/NC(=O)CNc2cccc3ccccc23)c1O,0.98,i,.,.,
O=C(O)c1cc(O)ccc1NC(=O)C(c1ccccc1)c1ccccc1,0.12,i,.,.,
Cc1cccc(NC(=O)C23CCC(C)(C2Br)C3(C)C)c1 (stereo not given),10*,i,i,i,CHO-K1 ctr=-2;KCNQ1 sel pot=7.4*;KCNQ2 pot conf=-6;Kir21 spec=-47;KCNQ2 W236L pot=i
COc1ccc(F)cc1S(=O)(=O)NCc1cc(=O)n(C)c(=O)n1C,.,i,.,.,
CCc1cc2c(CN(C)Cc3ccccc3F)cc(=O)oc2cc1O,.,i,i,i,
CCCCCCCCC[n+]1cccc2c3ccccc3ccc21,.,i,6.5%*,i,
CCC(=O)Nc1c(-c2ccc(Cl)cc2)c(=O)c2ccccc2n1C,.,i,.,.,
COc1ncnc2c1ncn2CC1COC(C)(C)O1 (stereo not given),.,i,.,.,
NC(=O)C1CCN(Cc2cccc(OCc3ccccc3)c2)CC1,0.01,i,.,.,
COc1cccc(OCc2ccc(C(=O)NCC3CCCO3)cc2)c1 (stereo not given),.,i,.,.,
Oc1c(Cl)cc(Cl)c2c1NCCC2,6.3*,i,i,i,CHO-K1 ctr=4.8*;KCNQ1 sel pot=1.6*;KCNQ2 pot conf=6.1*;Kir21 spec=-42;KCNQ2 W236L pot=i
COc1ccc(CCC(C)NCc2cccc(Br)c2)cc1 (stereo not given),.,i,24%*,i,
CCc1cc(=O)n2[nH]c(-c3ccccc3)c(-c3ccccc3)c2n1,0.03,i,.,.,
CC(CCCN(C)C)C(Cc1ccccc1)c1ccccc1 (stereo not given),.,i,48%*,i,
CCN1CCN(c2cc(C(C)C)nc3c(-c4ccccc4)c(C)nn23)CC1,.,i,60%*,i,
CC1CCN(CC(=O)Nc2ccc(S(=O)(=O)N3CCCCC3)cc2)CC1,0.02,i,.,.,
